# From ChEMBL document CHEMBL1961873, “Compounds: GSK PKIS; Assays: Nanosyn kinase panel” (2012)
# How the values were obtained:
# [1] = test system: Tyrosine-protein kinase ABL1 (Homo sapiens), P00519 [T315I]; conditions: at 1 µM
# [2] = test system: Tyrosine-protein kinase ABL1 (Homo sapiens), P00519 [Y253F]; conditions: at 0.1 µM
# [3] = test system: Tyrosine-protein kinase ABL1 (Homo sapiens), P00519 [Y253F]; conditions: at 1 µM
# [4] = molecular target: Tyrosine-protein kinase ABL1 (Homo sapiens) (UniProt P00519); conditions: at 0.1 µM
# [5] = molecular target: Tyrosine-protein kinase ABL1 (Homo sapiens) (UniProt P00519); conditions: at 1 µM
# [6] = molecular target: ALK tyrosine kinase receptor (Homo sapiens) (UniProt Q9UM73); conditions: at 0.1 µM
# [7] = molecular target: ALK tyrosine kinase receptor (Homo sapiens) (UniProt Q9UM73); conditions: at 1 µM
# [8] = molecular target: Tyrosine-protein kinase ABL2 (Homo sapiens) (UniProt P42684); conditions: at 0.1 µM
# [9] = molecular target: Tyrosine-protein kinase receptor UFO (Homo sapiens) (UniProt P30530); conditions: at 0.1 µM
# [10] = molecular target: Tyrosine-protein kinase receptor UFO (Homo sapiens) (UniProt P30530); conditions: at 1 µM
# [11] = molecular target: Tyrosine-protein kinase Blk (Homo sapiens) (UniProt P51451); conditions: at 0.1 µM
# [12] = molecular target: Tyrosine-protein kinase Blk (Homo sapiens) (UniProt P51451); conditions: at 1 µM
# [13] = molecular target: T1, Cytoplasmic tyrosine-protein kinase BMX (Homo sapiens) (UniProt P51813); conditions: at 0.1 µM
# T1 sequence (whole entry): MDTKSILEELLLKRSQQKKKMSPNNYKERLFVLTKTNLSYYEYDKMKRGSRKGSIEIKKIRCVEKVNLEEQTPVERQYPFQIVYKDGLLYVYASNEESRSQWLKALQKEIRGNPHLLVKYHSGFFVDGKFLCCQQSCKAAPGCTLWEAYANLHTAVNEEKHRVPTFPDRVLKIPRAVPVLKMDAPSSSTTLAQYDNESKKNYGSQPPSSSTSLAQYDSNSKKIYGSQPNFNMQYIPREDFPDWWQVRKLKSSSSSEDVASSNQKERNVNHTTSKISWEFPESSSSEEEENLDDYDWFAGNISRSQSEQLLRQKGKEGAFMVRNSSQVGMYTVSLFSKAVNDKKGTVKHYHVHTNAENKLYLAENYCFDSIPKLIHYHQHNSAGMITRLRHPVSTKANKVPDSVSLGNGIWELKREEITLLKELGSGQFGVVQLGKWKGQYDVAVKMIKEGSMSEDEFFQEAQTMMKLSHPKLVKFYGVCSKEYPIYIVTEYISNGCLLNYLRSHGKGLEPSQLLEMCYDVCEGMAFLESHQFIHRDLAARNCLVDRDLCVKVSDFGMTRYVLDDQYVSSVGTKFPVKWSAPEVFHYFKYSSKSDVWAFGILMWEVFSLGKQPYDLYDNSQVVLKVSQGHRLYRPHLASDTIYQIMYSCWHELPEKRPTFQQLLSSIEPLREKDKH
# [14] = molecular target: T1, Cytoplasmic tyrosine-protein kinase BMX (Homo sapiens); conditions: at 1 µM
# [15] = molecular target: Protein-tyrosine kinase 6 (Homo sapiens) (UniProt Q13882); conditions: at 0.1 µM
# [16] = molecular target: Protein-tyrosine kinase 6 (Homo sapiens) (UniProt Q13882); conditions: at 1 µM
# [17] = molecular target: Tyrosine-protein kinase BTK (Homo sapiens) (UniProt Q06187); conditions: at 0.1 µM
# [18] = molecular target: Tyrosine-protein kinase BTK (Homo sapiens) (UniProt Q06187); conditions: at 1 µM
# [19] = molecular target: Tyrosine-protein kinase CSK (Homo sapiens) (UniProt P41240); conditions: at 0.1 µM;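 also: value given is the averaged percent inhibition of CSK kinase activity, from the GSK PKIS kinase inhibitor set screening panel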
# [20] = molecular target: Tyrosine-protein kinase ABL2 (Homo sapiens) (UniProt P42684); conditions: at 1 µM
# Sequence of Tyrosine-protein kinase CSK (Homo sapiens) (P41240 2-450 limits assumed): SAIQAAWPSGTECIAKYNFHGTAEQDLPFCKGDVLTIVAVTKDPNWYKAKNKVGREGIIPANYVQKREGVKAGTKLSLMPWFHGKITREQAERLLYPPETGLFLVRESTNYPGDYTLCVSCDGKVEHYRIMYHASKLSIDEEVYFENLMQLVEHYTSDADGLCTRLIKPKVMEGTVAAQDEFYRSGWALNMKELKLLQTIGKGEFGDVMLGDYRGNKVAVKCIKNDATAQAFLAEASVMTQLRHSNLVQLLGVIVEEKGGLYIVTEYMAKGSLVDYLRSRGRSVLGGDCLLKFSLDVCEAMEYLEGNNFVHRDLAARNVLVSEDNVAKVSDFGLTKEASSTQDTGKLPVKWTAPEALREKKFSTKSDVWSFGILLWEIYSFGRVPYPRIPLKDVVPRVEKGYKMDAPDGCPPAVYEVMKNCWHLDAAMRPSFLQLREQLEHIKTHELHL
# Sequence of Tyrosine-protein kinase receptor UFO (Homo sapiens) (P30530 whole entry): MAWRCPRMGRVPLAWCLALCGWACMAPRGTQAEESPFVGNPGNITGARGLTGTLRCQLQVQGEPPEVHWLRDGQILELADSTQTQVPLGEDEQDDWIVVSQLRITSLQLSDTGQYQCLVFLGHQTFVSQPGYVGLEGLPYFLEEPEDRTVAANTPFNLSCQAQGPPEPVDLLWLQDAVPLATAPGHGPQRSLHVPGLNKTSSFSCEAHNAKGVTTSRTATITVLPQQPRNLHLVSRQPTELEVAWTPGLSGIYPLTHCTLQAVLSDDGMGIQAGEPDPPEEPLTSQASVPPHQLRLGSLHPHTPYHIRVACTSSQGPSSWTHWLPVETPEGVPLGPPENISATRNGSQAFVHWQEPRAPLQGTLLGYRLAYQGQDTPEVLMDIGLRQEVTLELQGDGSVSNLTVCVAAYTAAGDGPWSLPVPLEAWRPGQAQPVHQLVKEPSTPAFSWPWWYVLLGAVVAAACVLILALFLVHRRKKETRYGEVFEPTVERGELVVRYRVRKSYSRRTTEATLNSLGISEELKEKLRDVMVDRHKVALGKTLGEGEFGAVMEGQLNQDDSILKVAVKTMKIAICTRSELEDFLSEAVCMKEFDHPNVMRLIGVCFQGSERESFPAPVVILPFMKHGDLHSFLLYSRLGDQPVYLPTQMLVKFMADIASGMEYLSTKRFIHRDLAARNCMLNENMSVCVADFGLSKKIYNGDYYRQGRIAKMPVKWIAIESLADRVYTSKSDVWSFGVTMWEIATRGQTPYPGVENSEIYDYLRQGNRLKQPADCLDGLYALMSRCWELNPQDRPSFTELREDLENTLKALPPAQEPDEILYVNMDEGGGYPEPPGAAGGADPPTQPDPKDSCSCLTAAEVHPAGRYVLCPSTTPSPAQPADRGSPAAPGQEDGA
# Sequence of ALK tyrosine kinase receptor (Homo sapiens) (Q9UM73 19-1620 limits assumed): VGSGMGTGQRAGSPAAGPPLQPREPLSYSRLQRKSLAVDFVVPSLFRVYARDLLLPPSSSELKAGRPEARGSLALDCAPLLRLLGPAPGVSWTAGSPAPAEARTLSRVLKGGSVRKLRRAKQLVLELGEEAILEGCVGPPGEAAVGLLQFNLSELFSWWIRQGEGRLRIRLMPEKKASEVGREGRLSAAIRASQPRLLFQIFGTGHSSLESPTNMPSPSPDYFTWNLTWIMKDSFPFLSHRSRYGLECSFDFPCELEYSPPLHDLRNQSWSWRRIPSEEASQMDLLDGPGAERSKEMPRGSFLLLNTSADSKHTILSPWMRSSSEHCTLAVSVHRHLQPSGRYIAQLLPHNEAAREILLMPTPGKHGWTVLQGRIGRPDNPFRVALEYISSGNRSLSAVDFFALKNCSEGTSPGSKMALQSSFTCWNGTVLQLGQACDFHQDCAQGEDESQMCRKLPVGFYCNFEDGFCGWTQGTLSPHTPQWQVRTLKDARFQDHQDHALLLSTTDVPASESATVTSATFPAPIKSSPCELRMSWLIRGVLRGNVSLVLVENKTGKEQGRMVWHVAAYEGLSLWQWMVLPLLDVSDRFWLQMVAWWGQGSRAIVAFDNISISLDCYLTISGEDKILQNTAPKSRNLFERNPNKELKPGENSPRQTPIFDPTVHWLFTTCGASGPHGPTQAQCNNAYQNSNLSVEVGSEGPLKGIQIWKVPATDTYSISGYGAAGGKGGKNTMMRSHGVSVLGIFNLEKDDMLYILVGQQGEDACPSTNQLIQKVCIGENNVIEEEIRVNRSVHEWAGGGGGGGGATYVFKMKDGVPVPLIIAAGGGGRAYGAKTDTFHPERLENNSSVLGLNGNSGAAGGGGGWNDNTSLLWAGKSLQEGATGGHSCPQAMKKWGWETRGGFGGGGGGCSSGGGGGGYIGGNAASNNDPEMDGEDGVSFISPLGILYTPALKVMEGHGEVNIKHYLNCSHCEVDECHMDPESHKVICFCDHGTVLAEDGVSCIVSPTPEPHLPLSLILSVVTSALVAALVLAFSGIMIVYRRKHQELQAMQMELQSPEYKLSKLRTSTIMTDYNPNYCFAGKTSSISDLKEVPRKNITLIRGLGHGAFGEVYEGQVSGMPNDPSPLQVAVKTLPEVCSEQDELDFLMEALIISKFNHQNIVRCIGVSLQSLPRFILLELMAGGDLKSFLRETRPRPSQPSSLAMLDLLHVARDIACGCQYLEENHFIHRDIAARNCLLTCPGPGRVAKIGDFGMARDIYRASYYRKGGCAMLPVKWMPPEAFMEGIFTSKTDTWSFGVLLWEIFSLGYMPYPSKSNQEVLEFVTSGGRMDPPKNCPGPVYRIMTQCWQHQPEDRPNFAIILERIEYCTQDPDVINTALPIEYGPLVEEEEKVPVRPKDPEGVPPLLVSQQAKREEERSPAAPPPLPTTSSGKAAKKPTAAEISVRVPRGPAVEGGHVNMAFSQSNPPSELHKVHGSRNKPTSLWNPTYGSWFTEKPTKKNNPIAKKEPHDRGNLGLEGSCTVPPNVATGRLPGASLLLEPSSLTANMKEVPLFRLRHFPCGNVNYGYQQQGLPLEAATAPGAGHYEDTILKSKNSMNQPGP
# Sequence of Tyrosine-protein kinase Blk (Homo sapiens) (P51451 2-505 limits assumed): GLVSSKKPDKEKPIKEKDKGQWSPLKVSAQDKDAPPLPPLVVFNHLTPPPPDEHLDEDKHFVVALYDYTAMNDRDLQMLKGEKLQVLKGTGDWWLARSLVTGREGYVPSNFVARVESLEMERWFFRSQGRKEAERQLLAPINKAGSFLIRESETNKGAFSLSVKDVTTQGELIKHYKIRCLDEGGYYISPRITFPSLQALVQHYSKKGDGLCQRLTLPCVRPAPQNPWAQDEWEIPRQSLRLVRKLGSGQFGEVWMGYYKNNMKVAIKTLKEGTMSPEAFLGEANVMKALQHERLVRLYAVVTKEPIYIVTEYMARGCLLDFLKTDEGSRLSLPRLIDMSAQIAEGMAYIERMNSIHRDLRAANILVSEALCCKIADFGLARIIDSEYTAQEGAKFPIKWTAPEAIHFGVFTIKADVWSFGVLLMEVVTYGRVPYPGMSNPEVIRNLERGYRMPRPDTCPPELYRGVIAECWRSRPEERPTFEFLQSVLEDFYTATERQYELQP
# Sequence of Protein-tyrosine kinase 6 (Homo sapiens) (Q13882 whole entry, looked up): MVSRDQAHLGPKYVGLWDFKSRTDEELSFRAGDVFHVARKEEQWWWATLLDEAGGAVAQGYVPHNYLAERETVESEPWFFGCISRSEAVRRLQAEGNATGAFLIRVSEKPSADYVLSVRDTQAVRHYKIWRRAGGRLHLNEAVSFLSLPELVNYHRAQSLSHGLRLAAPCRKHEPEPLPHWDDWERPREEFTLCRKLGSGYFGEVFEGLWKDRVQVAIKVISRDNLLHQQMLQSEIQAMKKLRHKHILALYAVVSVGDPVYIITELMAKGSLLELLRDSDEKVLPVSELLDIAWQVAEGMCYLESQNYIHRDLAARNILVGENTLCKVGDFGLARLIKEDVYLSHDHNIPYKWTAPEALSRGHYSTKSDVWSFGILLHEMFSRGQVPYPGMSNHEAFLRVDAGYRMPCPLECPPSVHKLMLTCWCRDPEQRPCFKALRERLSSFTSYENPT
# Sequence of Tyrosine-protein kinase BTK (Homo sapiens) (Q06187 whole entry): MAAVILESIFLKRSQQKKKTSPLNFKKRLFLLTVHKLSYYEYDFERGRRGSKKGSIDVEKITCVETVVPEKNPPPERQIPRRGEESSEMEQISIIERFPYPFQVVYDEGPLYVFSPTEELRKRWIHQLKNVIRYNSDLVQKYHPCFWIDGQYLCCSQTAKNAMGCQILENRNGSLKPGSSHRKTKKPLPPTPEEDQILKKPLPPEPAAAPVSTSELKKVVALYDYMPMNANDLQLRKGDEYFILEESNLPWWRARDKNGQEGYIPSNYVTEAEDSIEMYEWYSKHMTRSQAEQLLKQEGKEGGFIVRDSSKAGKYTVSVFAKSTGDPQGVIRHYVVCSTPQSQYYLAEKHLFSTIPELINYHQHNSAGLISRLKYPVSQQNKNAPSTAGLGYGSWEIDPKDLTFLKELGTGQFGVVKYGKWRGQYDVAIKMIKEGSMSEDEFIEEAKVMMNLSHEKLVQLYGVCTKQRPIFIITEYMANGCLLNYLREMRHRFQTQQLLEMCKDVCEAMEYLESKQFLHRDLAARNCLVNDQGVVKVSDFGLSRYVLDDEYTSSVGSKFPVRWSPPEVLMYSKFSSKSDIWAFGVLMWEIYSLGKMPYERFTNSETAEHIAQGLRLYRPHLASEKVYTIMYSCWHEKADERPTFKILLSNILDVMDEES
Structure (SMILES),inhibition [1],inhibition [2],inhibition [3],inhibition [4],inhibition [5],inhibition [6],inhibition [7],inhibition [8],inhibition [9],inhibition [10],inhibition [11],inhibition [12],inhibition [13],inhibition [14],inhibition [15],inhibition [16],inhibition [17],inhibition [18],inhibition [19],inhibition [20]
OCc1ccc(-c2nc(-c3ccccn3)c(-c3ccc4c(c3)OCO4)[nH]2)cc1,0.39%,4.74%,4.83%,8.07%,12.3%,3.63%,8.19%,5.94%,-6.62%,-3.37%,3.13%,5.92%,-2.19%,4.67%,4.49%,5.07%,3.02%,3.51%,3.92%,
NS(=O)(=O)c1cccc(Nc2cc(-c3ccc(F)cc3)n[nH]2)c1,9%,4.2%,17%,3.39%,12.4%,1.3%,2.54%,3.38%,-0.57%,-3.83%,2.05%,6.41%,-2.37%,4.82%,1.68%,3.52%,0.73%,0.11%,4.6%,9.78%
COc1cc(Nc2nccc(-c3cnn4ncccc34)n2)cc(OC)c1,40.3%,13.7%,59.6%,9.67%,62.7%,5.68%,44.8%,10.5%,2%,20.7%,2%,24.8%,7.04%,31.3%,0.23%,17.6%,1.94%,11.3%,2.91%,69.6%
C[C@@H](Oc1cc(-n2cnc3ccc(OCC4CCN(C)CC4)cc32)sc1C(N)=O)c1ccccc1C(F)(F)F,13.7%,-1.07%,1.43%,0.74%,2.7%,1.57%,20.8%,0.15%,3.82%,12.8%,1.16%,14.4%,-1.33%,-2.09%,-0.71%,-4.24%,0.52%,-1.06%,-4.98%,3.87%
CC(C)c1ccc(Nc2nccc(-c3cnn4ncccc34)n2)cc1,10.6%,4.68%,10%,3.33%,13.3%,4.56%,23.7%,4.44%,-4.19%,0.39%,1.48%,4.76%,,5.9%,3.47%,6.47%,-1.04%,-0.53%,4.27%,10.6%
[O-][S+]1CCN(Cc2ccc(-c3ccc4ncnc(Nc5ccc(OCc6ccccc6)c(Cl)c5)c4c3)o2)CC1,1.03%,0.95%,2.06%,2.3%,4.26%,2.04%,8.58%,1.82%,-2.39%,0.46%,-0.34%,6.7%,0.31%,2.05%,0.38%,11%,-1.44%,-0.83%,-0.03%,3.39%
c1ccc(Nc2ncc(-c3ccccc3)o2)cc1,7.7%,5.14%,16.3%,4.09%,16.5%,2.99%,3.91%,5.2%,-3.91%,-3.74%,1.98%,5.16%,1.56%,7.49%,3.8%,7.06%,-0.11%,0.49%,4.22%,22.7%
Nc1nccc(-c2c(-c3ccc(F)cc3)ncn2CCCN2CCOCC2)n1,3.9%,3.98%,6.6%,2.4%,7.25%,2.67%,4.91%,2.67%,-5.59%,,2.93%,5.42%,3.6%,2.77%,4.81%,10.8%,-0.92%,-0.14%,2.1%,0.55%
O=C1Nc2ccccc2/C1=C/Nc1ccc2[nH]c(=O)[nH]c2c1,23.7%,9.65%,23.3%,8.95%,25.8%,2.88%,16.4%,7.75%,-8.65%,,7.96%,33%,5.38%,7.7%,4.56%,8.06%,0.87%,4.29%,6.52%,19.4%
Cc1ccc2c(-c3ccnc(Nc4ccc5c(c4)OCCO5)n3)c(-c3ccc(C(F)(F)F)cc3)nn2n1,-0.15%,0.22%,4.3%,2.59%,4.52%,2.45%,1.5%,2.56%,0.41%,1.14%,3.28%,4.48%,,0.94%,0.39%,3.26%,0.75%,1.71%,-2.99%,5%
NS(=O)(=O)c1cccc(-c2cc3ccncc3cc2OCc2ccccc2)c1,2.66%,2.88%,5.09%,4.3%,12.2%,2.82%,7.12%,4.36%,-7.61%,-7.14%,2.09%,6.09%,-0.13%,4.21%,4.43%,4.64%,-0.27%,0.84%,5.62%,15.2%
CCS(=O)(=O)c1ccc(OC)c(Nc2nccc(N(C)c3ccc4c(C)n[nH]c4c3)n2)c1,15%,66.4%,92.3%,58%,78.5%,4.29%,12.4%,42%,-6.66%,-3.9%,15.4%,67.5%,3.66%,23.2%,18.8%,79.3%,2.21%,27.1%,1.43%,73.9%
N#Cc1cccc(Nc2nccc(-c3cnn4ncccc34)n2)c1,34.2%,12.6%,49.8%,13.6%,47.5%,4.04%,18.7%,11.9%,-0.03%,33.8%,5.38%,26.5%,4.87%,39.7%,5.32%,23.5%,2.23%,5.13%,5.02%,44.3%
COc1cccc(-n2nc(C)c3c(N/N=C(\C)c4ccncc4)ncnc32)c1,-0.56%,1.07%,4.85%,3.36%,9.11%,0.43%,1.35%,-0.17%,-2.14%,0.56%,-0.21%,1.02%,1.51%,3.74%,-1.24%,-0.15%,0.11%,-0.4%,-0.83%,5.82%
COc1cc2ncn(-c3cc(OCc4ccccc4S(C)(=O)=O)c(C#N)s3)c2cc1OC,32.6%,13.8%,48.8%,9.66%,49%,4.25%,9.85%,4.77%,,43.5%,16.6%,72.3%,1.45%,33.1%,4.42%,9.89%,1.87%,11.8%,7.28%,18%
COc1cc2ncnc(Nc3ccc(C)c(O)c3)c2cc1OC,68.2%,53.7%,89.5%,36.1%,78.5%,4.66%,13.8%,15.8%,-6.97%,,7.68%,49%,6.28%,13%,17.5%,65.5%,0.81%,15.9%,5.1%,65.2%
O=C1Nc2ccc(-c3cccnc3)cc2C1=Cc1cc(Br)c(O)c(Br)c1,2.94%,5.16%,7.7%,3.97%,8.78%,4.13%,9.22%,3.5%,-3.55%,-2.44%,2.77%,10.8%,-2.3%,4.31%,4.36%,10.7%,0.22%,1.61%,4.14%,5.72%
